# Experimental data taken from publication PMC7862700, “An all-to-all approach to the identification of sequence-specific readers for epigenetic DNA modifications on cytosine”.
# Legend:
# Assay in all cases: DAPPL (digital affinity profiling via proximity ligation, sequencing); 10 mM Tris-HCl pH 7.5, 50 mM NaCl, 1 mM DTT, 4% glycerol, room temperature, 30 min; GST-TFs on glutathione beads, 16-mer random dsDNA library, 0.1% formaldehyde crosslink after washing; high values mean tight binding
# [1] = target: T1, FLI1 (Homo sapiens, UniProt Q01543 1-452); details: protein: recombinant; tags: N-terminal GST; dsDNA, one strand shown
# T1 sequence: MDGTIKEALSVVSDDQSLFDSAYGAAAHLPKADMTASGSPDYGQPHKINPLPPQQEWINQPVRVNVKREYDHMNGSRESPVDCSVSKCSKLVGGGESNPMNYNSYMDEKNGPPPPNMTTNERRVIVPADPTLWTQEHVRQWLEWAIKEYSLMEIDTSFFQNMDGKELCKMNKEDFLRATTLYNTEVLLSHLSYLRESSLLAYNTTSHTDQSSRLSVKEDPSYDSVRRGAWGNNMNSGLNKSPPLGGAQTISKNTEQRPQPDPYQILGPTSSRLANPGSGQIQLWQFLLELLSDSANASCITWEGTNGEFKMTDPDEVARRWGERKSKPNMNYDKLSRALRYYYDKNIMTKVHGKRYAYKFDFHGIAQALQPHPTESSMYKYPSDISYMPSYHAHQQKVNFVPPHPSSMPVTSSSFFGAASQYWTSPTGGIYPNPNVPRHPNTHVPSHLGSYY
# Outline: (§1)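 Pools of DNA-barcoded human transcription factors, expressed in yeast as GST fusions on glutathione beads and combined with a tag-only sample, were incubated with 200 nmole of a 16-mer random double-stranded DNA library. Incubation took 30 min at room temperature in Tris/NaCl/DTT/glycerol buffer and was followed by washing, 0.1% formaldehyde crosslinking, proximity ligation (BsaI/T4 ligase, 1 h, 37 °C), PCR amplification and sequencing on an Illumina NextSeq500. Binding signal is the ratio of a hexamer's read frequency for a factor to its frequency for the tag-only sample.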
# [2] = target: T2, ELK1 (Homo sapiens, UniProt P19419 1-428); details: protein: recombinant; tags: N-terminal GST; dsDNA, one strand shown
# T2 sequence: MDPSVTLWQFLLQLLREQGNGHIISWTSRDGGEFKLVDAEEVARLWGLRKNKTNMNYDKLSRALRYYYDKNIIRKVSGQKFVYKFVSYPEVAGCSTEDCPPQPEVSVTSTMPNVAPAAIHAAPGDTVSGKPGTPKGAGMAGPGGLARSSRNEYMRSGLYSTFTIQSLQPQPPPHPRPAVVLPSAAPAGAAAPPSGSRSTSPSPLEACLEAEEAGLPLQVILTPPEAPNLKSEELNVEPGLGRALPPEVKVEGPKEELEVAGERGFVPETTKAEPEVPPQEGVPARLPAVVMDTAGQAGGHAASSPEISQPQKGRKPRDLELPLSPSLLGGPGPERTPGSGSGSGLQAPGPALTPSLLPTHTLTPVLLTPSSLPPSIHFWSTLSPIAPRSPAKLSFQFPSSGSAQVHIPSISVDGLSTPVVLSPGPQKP
# Outline: as §1
# [3] = target: T3, GABPA (Homo sapiens, UniProt Q06546 1-454); details: protein: recombinant; tags: N-terminal GST; dsDNA, one strand shown
# T3 sequence: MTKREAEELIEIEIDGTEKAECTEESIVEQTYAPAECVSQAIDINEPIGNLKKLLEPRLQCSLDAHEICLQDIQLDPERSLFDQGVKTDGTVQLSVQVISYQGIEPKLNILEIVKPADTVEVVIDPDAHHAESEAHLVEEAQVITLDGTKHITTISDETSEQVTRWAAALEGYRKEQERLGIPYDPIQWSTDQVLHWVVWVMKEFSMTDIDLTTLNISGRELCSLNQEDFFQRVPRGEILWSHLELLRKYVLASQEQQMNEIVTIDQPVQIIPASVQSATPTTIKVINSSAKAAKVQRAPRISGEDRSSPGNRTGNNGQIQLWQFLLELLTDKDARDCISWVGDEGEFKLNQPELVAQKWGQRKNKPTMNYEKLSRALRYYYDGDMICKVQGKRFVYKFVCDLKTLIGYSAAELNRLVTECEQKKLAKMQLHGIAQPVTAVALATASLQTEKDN
# Outline: as §1
# [4] = target: T4, ERG (Homo sapiens, UniProt P11308 1-479); details: protein: recombinant; tags: N-terminal GST; dsDNA, one strand shown
# T4 sequence: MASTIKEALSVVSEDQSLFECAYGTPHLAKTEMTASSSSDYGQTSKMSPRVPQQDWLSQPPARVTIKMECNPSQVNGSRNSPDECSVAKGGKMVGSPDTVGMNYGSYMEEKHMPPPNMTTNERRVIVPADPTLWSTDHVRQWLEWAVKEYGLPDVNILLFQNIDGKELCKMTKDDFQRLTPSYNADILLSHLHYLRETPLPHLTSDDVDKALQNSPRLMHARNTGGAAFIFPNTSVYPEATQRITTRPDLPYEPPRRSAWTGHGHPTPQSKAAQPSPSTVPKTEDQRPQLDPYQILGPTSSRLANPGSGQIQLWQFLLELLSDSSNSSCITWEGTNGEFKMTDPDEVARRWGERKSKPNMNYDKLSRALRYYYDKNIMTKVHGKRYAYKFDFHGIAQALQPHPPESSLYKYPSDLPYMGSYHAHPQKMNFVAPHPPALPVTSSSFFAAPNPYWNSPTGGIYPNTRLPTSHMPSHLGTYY
# Outline: as §1
# [5] = target: ELF1 (Homo sapiens, UniProt P32519 1-619); details: protein: recombinant; tags: N-terminal GST; dsDNA, one strand shown
# Outline: as §1
# [6] = target: T5, EHF (Homo sapiens, UniProt Q9NZC4 1-300); details: protein: recombinant; tags: N-terminal GST; dsDNA, one strand shown
# T5 sequence: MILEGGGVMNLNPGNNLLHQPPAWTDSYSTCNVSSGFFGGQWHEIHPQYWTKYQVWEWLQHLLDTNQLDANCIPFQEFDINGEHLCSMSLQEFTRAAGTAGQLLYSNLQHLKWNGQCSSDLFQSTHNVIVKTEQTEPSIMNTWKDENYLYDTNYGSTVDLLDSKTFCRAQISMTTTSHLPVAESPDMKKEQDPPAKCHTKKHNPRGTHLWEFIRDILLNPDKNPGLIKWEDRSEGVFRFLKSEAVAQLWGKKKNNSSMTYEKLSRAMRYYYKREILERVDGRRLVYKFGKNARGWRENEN
# Outline: as §1
# [7] = target: SPI1 (Homo sapiens, UniProt P17947 1-270); details: protein: recombinant; tags: N-terminal GST; dsDNA, one strand shown
# Outline: as §1
# [8] = target: SPIB (Homo sapiens, UniProt Q01892 1-262); details: protein: recombinant; tags: N-terminal GST; dsDNA, one strand shown
# Outline: as §1
# [9] = target: T6, FEV (Homo sapiens, UniProt Q99581 1-238); details: protein: recombinant; tags: N-terminal GST; dsDNA, one strand shown
# T6 sequence: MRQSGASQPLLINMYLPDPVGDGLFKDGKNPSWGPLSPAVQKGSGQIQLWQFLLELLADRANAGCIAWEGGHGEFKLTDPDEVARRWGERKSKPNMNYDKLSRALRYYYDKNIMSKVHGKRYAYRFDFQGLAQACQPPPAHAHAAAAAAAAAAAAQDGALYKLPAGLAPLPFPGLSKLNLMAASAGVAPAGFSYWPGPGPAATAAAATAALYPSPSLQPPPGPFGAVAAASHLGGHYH
# Outline: as §1
# [10] = target: ETV5 (Homo sapiens, UniProt P41161 1-510); details: protein: recombinant; tags: N-terminal GST; dsDNA, one strand shown
# Outline: as §1
# [11] = target: HSF1 (Homo sapiens, UniProt Q00613 1-529); details: protein: recombinant; tags: N-terminal GST; chain copies: 3; dsDNA, one strand shown
# Outline: as §1
# [12] = target: T7, SPIC (Homo sapiens, UniProt Q8N5J4 1-248); details: protein: recombinant; tags: N-terminal GST; dsDNA, one strand shown
# T7 sequence: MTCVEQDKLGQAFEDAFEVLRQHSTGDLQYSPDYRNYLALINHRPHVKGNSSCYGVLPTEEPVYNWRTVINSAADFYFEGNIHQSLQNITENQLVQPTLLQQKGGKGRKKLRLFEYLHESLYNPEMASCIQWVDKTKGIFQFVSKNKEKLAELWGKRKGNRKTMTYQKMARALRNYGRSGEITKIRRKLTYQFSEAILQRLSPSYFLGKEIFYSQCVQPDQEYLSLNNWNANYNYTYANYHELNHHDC
# Outline: as §1
# [13] = target: ELF4 (Homo sapiens, UniProt Q99607 1-663); details: protein: recombinant; tags: N-terminal GST; dsDNA, one strand shown
# Outline: as §1
# [14] = target: T8, ELK4 (Homo sapiens, UniProt P28324-2 1-405); details: protein: recombinant; tags: N-terminal GST; dsDNA, one strand shown
# T8 sequence: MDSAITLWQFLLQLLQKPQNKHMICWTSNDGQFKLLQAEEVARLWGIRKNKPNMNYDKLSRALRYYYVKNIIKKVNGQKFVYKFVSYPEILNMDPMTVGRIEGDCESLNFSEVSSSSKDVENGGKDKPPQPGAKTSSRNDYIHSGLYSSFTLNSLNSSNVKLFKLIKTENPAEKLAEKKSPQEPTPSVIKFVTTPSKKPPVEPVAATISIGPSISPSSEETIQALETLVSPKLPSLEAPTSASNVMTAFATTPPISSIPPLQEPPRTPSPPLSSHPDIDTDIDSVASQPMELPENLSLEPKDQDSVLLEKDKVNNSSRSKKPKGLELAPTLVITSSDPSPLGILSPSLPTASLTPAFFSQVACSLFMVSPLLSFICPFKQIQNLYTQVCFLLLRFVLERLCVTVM
# Outline: as §1
# [15] = target: T9, ETV2 (Homo sapiens, UniProt O00321 1-342); details: protein: recombinant; tags: N-terminal GST; dsDNA, one strand shown
# T9 sequence: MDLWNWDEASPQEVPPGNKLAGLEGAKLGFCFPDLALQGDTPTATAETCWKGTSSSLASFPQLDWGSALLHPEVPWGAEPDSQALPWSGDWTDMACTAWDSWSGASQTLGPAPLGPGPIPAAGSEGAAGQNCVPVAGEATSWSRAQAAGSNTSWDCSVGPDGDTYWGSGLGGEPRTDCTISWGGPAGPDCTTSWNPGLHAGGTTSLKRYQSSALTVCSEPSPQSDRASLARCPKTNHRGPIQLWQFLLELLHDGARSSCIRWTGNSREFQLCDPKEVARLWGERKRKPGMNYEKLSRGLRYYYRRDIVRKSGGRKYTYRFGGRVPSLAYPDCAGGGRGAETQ
# Outline: as §1
# [16] = target: T10, ELF3 (Homo sapiens, UniProt P78545 1-371); details: protein: recombinant; tags: N-terminal GST; dsDNA, one strand shown
# T10 sequence: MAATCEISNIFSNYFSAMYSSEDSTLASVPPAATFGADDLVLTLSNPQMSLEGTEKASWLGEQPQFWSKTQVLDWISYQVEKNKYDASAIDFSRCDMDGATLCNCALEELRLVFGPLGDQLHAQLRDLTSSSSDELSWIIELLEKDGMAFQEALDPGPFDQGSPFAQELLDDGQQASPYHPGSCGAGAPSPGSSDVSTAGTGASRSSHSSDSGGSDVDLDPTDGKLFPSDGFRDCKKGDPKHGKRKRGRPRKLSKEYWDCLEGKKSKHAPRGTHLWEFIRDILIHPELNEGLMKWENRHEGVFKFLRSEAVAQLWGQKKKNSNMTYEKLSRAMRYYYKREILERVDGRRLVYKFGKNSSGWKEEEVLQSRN
# Outline: as §1
# [17] = target: CRX (Homo sapiens, UniProt O43186 1-299); details: protein: recombinant; tags: N-terminal GST; dsDNA, one strand shown
# Outline: as §1
# [18] = target: ETV1 (Homo sapiens, UniProt P50549 1-477); details: protein: recombinant; tags: N-terminal GST; dsDNA, one strand shown
# Outline: as §1
# Chain of ETV1 (P50549 whole entry): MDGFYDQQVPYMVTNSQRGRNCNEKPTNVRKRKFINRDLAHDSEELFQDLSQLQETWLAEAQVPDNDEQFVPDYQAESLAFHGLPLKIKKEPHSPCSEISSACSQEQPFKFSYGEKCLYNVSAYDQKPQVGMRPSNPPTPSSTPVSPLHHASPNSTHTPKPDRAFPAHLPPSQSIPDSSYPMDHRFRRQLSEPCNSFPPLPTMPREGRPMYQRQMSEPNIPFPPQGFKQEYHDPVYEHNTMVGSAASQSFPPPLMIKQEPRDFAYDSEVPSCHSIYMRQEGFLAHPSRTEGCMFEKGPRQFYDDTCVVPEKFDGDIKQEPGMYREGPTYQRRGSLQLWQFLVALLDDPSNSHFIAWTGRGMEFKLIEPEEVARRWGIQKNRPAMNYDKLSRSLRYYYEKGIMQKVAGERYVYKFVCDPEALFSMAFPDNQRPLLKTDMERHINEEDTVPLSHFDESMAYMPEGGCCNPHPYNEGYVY
# Chain of CRX (O43186 whole entry): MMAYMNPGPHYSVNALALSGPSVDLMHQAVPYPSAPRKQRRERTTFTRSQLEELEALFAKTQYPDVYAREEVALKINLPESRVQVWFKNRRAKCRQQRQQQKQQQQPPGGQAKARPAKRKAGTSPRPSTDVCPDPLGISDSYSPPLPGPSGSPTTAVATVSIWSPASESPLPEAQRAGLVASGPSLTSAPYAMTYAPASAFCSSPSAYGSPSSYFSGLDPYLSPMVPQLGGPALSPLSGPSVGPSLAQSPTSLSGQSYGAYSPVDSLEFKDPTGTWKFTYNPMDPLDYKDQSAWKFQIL
# Chain of ELF4 (Q99607 whole entry): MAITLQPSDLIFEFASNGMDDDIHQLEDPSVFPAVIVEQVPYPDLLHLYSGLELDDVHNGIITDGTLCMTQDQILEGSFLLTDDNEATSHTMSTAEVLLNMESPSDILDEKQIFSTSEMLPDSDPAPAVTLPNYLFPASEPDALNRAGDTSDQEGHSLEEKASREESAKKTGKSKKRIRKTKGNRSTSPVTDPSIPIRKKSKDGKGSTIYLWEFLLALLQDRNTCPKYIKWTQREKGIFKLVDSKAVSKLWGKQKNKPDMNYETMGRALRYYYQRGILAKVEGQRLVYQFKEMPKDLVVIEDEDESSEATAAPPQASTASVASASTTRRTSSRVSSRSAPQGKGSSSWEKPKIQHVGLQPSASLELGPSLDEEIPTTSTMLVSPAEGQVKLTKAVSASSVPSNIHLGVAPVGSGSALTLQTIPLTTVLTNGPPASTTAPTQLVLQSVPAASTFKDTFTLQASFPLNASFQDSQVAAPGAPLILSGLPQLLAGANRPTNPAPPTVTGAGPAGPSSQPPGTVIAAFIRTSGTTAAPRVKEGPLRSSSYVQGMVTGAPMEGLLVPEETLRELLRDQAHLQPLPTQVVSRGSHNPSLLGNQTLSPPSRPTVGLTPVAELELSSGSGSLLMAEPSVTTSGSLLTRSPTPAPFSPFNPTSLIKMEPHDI
# Chain of HSF1 (Q00613 whole entry): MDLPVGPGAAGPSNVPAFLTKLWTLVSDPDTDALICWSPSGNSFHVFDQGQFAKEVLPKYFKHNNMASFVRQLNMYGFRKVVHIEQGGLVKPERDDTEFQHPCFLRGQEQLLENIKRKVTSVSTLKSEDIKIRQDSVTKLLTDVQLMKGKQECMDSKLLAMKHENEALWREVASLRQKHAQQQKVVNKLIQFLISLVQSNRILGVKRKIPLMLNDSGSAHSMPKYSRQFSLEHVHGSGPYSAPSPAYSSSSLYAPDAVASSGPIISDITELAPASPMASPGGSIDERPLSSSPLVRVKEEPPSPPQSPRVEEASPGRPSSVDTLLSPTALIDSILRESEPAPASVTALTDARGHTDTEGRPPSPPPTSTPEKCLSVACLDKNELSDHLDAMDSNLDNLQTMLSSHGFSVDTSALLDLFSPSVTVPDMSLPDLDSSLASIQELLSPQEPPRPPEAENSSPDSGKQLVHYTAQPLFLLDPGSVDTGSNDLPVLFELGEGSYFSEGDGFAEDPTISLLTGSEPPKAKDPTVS
# Chain of ETV5 (P41161 whole entry): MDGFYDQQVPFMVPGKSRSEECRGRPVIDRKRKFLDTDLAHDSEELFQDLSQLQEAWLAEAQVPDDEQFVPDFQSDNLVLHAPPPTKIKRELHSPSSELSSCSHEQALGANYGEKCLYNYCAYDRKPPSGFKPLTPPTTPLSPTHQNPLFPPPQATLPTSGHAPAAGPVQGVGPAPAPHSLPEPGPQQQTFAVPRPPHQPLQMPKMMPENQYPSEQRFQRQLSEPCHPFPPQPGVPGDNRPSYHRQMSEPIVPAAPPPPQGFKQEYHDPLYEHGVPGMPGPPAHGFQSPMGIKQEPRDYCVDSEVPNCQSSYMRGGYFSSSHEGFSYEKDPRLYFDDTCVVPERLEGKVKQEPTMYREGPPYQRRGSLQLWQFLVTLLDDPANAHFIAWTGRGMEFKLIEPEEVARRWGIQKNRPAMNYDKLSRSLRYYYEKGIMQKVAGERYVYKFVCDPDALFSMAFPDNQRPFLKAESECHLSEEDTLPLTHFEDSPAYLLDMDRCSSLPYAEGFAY
# Chain of ELF1 (P32519 whole entry): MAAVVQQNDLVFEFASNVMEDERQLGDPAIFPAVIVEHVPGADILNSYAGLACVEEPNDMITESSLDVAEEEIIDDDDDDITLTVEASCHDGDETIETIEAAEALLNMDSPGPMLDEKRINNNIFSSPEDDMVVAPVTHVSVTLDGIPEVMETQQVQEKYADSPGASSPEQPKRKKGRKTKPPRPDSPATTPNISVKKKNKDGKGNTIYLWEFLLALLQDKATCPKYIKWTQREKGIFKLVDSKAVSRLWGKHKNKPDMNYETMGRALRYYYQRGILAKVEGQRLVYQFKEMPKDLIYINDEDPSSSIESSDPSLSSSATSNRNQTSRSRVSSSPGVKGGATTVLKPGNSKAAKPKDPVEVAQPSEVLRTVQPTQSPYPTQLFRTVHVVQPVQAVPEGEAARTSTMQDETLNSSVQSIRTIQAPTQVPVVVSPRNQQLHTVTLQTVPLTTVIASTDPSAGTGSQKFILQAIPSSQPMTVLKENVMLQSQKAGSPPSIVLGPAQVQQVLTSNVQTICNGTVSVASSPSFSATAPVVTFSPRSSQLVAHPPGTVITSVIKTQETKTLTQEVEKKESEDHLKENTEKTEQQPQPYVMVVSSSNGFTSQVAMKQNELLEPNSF
# Chain of SPIB (Q01892 whole entry): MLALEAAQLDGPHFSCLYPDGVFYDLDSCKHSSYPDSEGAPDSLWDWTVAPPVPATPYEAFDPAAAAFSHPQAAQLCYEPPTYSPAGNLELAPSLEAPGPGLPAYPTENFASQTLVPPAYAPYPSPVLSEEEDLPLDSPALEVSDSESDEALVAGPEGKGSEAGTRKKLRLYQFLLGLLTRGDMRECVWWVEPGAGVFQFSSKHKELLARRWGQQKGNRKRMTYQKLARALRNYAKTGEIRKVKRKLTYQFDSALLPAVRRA
sequence,measurement,setting,value
TATTCG,binding signal,[1],"1.11 fold enrichment (6-mer frequency, TF over GST control)"
same,binding signal,[2],"1.11 fold enrichment (6-mer frequency, TF over GST control)"
same,binding signal,[3],"1.2 fold enrichment (6-mer frequency, TF over GST control)"
same,binding signal,[4],"1.14 fold enrichment (6-mer frequency, TF over GST control)"
same,binding signal,[5],"1.14 fold enrichment (6-mer frequency, TF over GST control)"
same,binding signal,[6],"1.11 fold enrichment (6-mer frequency, TF over GST control)"
same,binding signal,[7],"1.18 fold enrichment (6-mer frequency, TF over GST control)"
same,binding signal,[8],"1.16 fold enrichment (6-mer frequency, TF over GST control)"
same,binding signal,[9],"1.06 fold enrichment (6-mer frequency, TF over GST control)"
same,binding signal,[10],"1.11 fold enrichment (6-mer frequency, TF over GST control)"
same,binding signal,[11],"1.64 fold enrichment (6-mer frequency, TF over GST control)"
same,binding signal,[12],"1.17 fold enrichment (6-mer frequency, TF over GST control)"
same,binding signal,[13],"1.17 fold enrichment (6-mer frequency, TF over GST control)"
same,binding signal,[14],"1.22 fold enrichment (6-mer frequency, TF over GST control)"
same,binding signal,[15],"1.24 fold enrichment (6-mer frequency, TF over GST control)"
same,binding signal,[16],"1.35 fold enrichment (6-mer frequency, TF over GST control)"
same,binding signal,[17],"1.43 fold enrichment (6-mer frequency, TF over GST control)"
same,binding signal,[18],"1.05 fold enrichment (6-mer frequency, TF over GST control)"
